Results published in publication PMC11062922 (Nature Chemical Biology, 2023).
Like-named read-outs stand apart in the source and are kept apart here.

Experiments:
Parameters in all cases: species or system human, MV4-11 + K-562 + COLO205 + SK-N-BE2 + OVCAR-8
[1] = system: CDK7; details: read-out: apparent Kd, compound concentrations: 100 nM and 1000 nM (sheet 'Samples'), n = 1
[2] = system: ERCC2; details: read-out: apparent Kd, compound concentrations: 100 nM and 1000 nM (sheet 'Samples'), n = 1
[3] = system: FER; details: read-out: apparent Kd, compound concentrations: 100 nM and 1000 nM (sheet 'Samples'), n = 1
[4] = system: LATS1; details: read-out: apparent Kd, n = 1
[5] = system: MARK4; details: read-out: apparent Kd, n = 1
[6] = system: PLK4; details: read-out: apparent Kd, compound concentrations: 100 nM and 1000 nM (sheet 'Samples'), n = 1
[7] = system: PRKAA1; details: read-out: apparent Kd, n = 1
[8] = system: PRKCQ; details: read-out: apparent Kd, n = 1
[9] = system: PTK2B; details: read-out: apparent Kd, compound concentrations: 100 nM and 1000 nM (sheet 'Samples'), n = 1
[10] = system: PTK2; details: read-out: apparent Kd, compound concentrations: 100 nM and 1000 nM (sheet 'Samples'), n = 1
[11] = system: RPS6KA6; details: read-out: apparent Kd, compound concentrations: 100 nM and 1000 nM (sheet 'Samples'), n = 1
[12] = system: STK10; details: read-out: apparent Kd, compound concentrations: 100 nM and 1000 nM (sheet 'Samples'), n = 1
[13] = system: PIP4K2C; details: read-out: apparent Kd, n = 1
[14] = system: PRKD3; details: read-out: apparent Kd, n = 1
[15] = system: DYRK1A; details: read-out: apparent Kd, compound concentrations: 100 nM and 1000 nM (sheet 'Samples'), n = 1
[16] = system: FLT3; details: read-out: apparent Kd, compound concentrations: 100 nM and 1000 nM (sheet 'Samples'), n = 1
[17] = system: CDKL5; details: read-out: apparent Kd, compound concentrations: 100 nM and 1000 nM (sheet 'Samples'), n = 1
[18] = system: MYLK3; details: read-out: apparent Kd, n = 1
[19] = system: PRKD2; details: read-out: apparent Kd; compound concentrations:100 nM and 1000 nM (sheet 'Samples'); n = 1
[20] = system: PRKCD; details: read-out: apparent Kd; compound concentrations:100 nM and 1000 nM (sheet 'Samples'); n = 1
[21] = compound concentrations:100 nM and 1000 nM (sheet 'Samples')

## Clc1cc(Cl)cc(Nc2ccnc(Nc3cc(Cl)cc(Cl)c3)n2)c1 [GSK175726A]
[1]; CATDS: 1.9330129421886999E-2
  potency estimated from few doses: 142 nM
[2]; CATDS: 2.00031391959163E-2
  potency estimated from few doses: 132 nM
[3]; CATDS: 2.0209257750724199E-2
  potency estimated from few doses: 130 nM
[4]; compound concentrations: 100 nM and 1000 nM (sheet 'Samples'), CATDS: 8.3705854443938306E-3
  potency estimated from few doses: 1830 nM
[5]; compound concentrations: 100 nM and 1000 nM (sheet 'Samples'), CATDS: 9.0821419541050104E-3
  potency estimated from few doses: 1200 nM
[6]; CATDS: 9.9833619636259807E-3
  potency estimated from few doses: 805 nM
[7]; compound concentrations: 100 nM and 1000 nM (sheet 'Samples'), CATDS: 1.70258179859262E-2
  potency estimated from few doses: 183 nM
[8]; compound concentrations: 100 nM and 1000 nM (sheet 'Samples'), CATDS: 8.3428687268584899E-3
  potency estimated from few doses: 1870 nM
[9]; CATDS: 1.7764778222698001E-2
  potency estimated from few doses: 168 nM
[10]; CATDS: 2.2055583015587899E-2
  potency estimated from few doses: 111 nM
[11]; CATDS: 2.32464475712073E-2
  potency estimated from few doses: 101 nM
[12]; CATDS: 8.4721916216742802E-3
  potency estimated from few doses: 1710 nM

## Cl.Nc1c(C(=O)c2cccc(C#CCN3CCCCC3)c2)cnn1-c1ccc(F)cc1 [RO1154461-001]
[1]; CATDS: 4.6552483673456102E-2
  potency estimated from few doses: 74.1 nM
[2]; CATDS: 5.2130998617594002E-2
  potency estimated from few doses: 63.2 nM
[3]; CATDS: 4.9023130772968097E-2
  potency estimated from few doses: 68.9 nM
[4]; compound concentrations: 100 nM and 1000 nM (sheet 'Samples'), CATDS: 1.0207334677420601E-2
  potency estimated from few doses: 1780 nM
[5]; compound concentrations: 100 nM and 1000 nM (sheet 'Samples'), CATDS: 1.0984902394488599E-2
  potency estimated from few doses: 1350 nM
[13]; compound concentrations: 100 nM and 1000 nM (sheet 'Samples'), CATDS: 1.00291751764076E-2
  potency estimated from few doses: 1910 nM
[6]; CATDS: 1.52727578092353E-2
  potency estimated from few doses: 534 nM
[7]; compound concentrations: 100 nM and 1000 nM (sheet 'Samples'), CATDS: 1.6696552241267201E-2
  potency estimated from few doses: 436 nM
[8]; compound concentrations: 100 nM and 1000 nM (sheet 'Samples'), CATDS: 1.06314955132201E-2
  potency estimated from few doses: 1520 nM
[14]; compound concentrations: 100 nM and 1000 nM (sheet 'Samples'), CATDS: 9.8039284052072601E-3
  potency estimated from few doses: 2110 nM
[9]; CATDS: 4.70772148713983E-2
  potency estimated from few doses: 72.9 nM
[10]; CATDS: 1.89593095974224E-2
  potency estimated from few doses: 333 nM
[11]; CATDS: 1.98632860807328E-2
  potency estimated from few doses: 303 nM
[12]; CATDS: 1.0028252220669101E-2
  potency estimated from few doses: 1910 nM

## O=C1N=C(NCCCc2ccccc2)S/C1=C\c1ccc2ncccc2c1 [RO4493941-000]
[15]; CATDS: 6.8092992761352805E-2
  potency estimated from few doses: 1090 nM
[16]; CATDS: 7.0899563785954994E-2
  potency estimated from few doses: 945 nM

## Cc1cc(-c2ccnc(Nc3cccc(C#N)c3)n2)cc(C)c1O [GSK1440913A]
[13]; compound concentrations: 100 nM and 1000 nM (sheet 'Samples'), CATDS: 0.18719100340522599
  potency estimated from few doses: 168 nM

## CNCC#Cc1c(F)ccc2c1/C(=C/c1[nH]ccc1OC)C(=O)N2.Cl [RO0281601-001]
[17]; CATDS: 0.30453752260001898
  potency estimated from few doses: 9.43 nM
[16]; CATDS: 6.9218069305552701E-2
  potency estimated from few doses: 105 nM
[4]; compound concentrations: 100 nM and 1000 nM (sheet 'Samples'), CATDS: 3.7561417632614502E-2
  potency estimated from few doses: 394 nM
[5]; compound concentrations: 100 nM and 1000 nM (sheet 'Samples'), CATDS: 2.40121909495257E-2
  potency estimated from few doses: 1380 nM
[18]; compound concentrations: 100 nM and 1000 nM (sheet 'Samples'), CATDS: 6.4458343159200099E-2
  potency estimated from few doses: 121 nM

## CN(C)CC(O)COc1ccc(Nc2nccc(-c3cnn4nc(N5CCOCC5)ccc34)n2)cc1 (stereo not shown) [GW767488X]
[13]; [21]
  potency estimated from few doses: 1440 nM
[19]
  potency estimated from few doses: 28.7 nM
[14]; [21]
  potency estimated from few doses: 44.8 nM

## CNCc1ccc(-c2cc(-c3nc(-c4ccc(S(=O)(=O)C(C)C)cc4)cnc3N)on2)cc1 [VE-822]
[13]; [21]
  potency estimated from few doses: 186 nM

## CCn1c(-c2nonc2N)nc2c(C#CC(C)(C)O)nc(O[C@@H](CN)c3ccccc3)cc21.O=C(O)C(F)(F)F [GSK1007102B]
[4]; [21]
  potency estimated from few doses: 23.2 nM
[5]; [21]
  potency estimated from few doses: 768 nM
[7]; [21]
  potency estimated from few doses: 917 nM
[20]
  potency estimated from few doses: 173 nM
[8]; [21]
  potency estimated from few doses: 71.9 nM

## Cc1ccccc1-n1ncc(C(=O)c2ccccc2)c1N [RO1151248-000]
[1]; CATDS: 3.2970650229379797E-2
  potency estimated from few doses: 492 nM
[17]; CATDS: 1.7260547192186899E-2
  potency estimated from few doses: 2240 nM
[2]; CATDS: 3.4220969225155197E-2
  potency estimated from few doses: 462 nM
[3]; CATDS: 3.2819446415030699E-2
  potency estimated from few doses: 496 nM
[6]; CATDS: 2.3524551530655802E-2
  potency estimated from few doses: 946 nM
[7]; compound concentrations: 100 nM and 1000 nM (sheet 'Samples'), CATDS: 2.2348662654876499E-2
  potency estimated from few doses: 1060 nM
[8]; compound concentrations: 100 nM and 1000 nM (sheet 'Samples'), CATDS: 1.77818646264679E-2
  potency estimated from few doses: 2020 nM
[9]; CATDS: 3.03657064915384E-2
  potency estimated from few doses: 568 nM
[10]; CATDS: 2.47359073742957E-2
  potency estimated from few doses: 848 nM
[11]; CATDS: 3.3090095643126802E-2
  potency estimated from few doses: 489 nM

## CN(c1ccc(NC(=O)NCCN2CCOCC2)cc1)c1ccnc(Nc2ccc(CS(C)(=O)=O)cc2)n1.Cl [GW830365A]
[16]; CATDS: 0.17522141736576
  potency estimated from few doses: 107 nM
[6]; CATDS: 4.9779081320457601E-2
  potency estimated from few doses: 1320 nM

## CS(=O)(=O)Nc1ccc(-c2ccnc3[nH]ccc23)cc1 [GSK993273A]
[13]; [21]
  potency estimated from few doses: 482 nM

## CC(C)Nc1cc(-c2ccc3c(N)n[nH]c3c2)nc(N)n1 [GSK2221681A]
[18]; [21]
  potency estimated from few doses: 1410 nM

## O=C1N=C(NCc2cccs2)O/C1=C\c1ccc2ncccc2c1 [RO4624208-000]
[15]; CATDS: 0.15601694862230001
  potency estimated from few doses: 53.8 nM
